Whole data set: some 8,300 sequences, median “log2 fold change of degron read counts, EGFP-low vs EGFP+ sorted cells (limma voom), compound-induced degradation” near -1.1, cut for the highest 2% near 3.2. The list comes from a sample in which the highest values are over-represented; it also holds similar and randomly drawn sequences.
Target: T1, CRBN, Q96SW2
T1 chain: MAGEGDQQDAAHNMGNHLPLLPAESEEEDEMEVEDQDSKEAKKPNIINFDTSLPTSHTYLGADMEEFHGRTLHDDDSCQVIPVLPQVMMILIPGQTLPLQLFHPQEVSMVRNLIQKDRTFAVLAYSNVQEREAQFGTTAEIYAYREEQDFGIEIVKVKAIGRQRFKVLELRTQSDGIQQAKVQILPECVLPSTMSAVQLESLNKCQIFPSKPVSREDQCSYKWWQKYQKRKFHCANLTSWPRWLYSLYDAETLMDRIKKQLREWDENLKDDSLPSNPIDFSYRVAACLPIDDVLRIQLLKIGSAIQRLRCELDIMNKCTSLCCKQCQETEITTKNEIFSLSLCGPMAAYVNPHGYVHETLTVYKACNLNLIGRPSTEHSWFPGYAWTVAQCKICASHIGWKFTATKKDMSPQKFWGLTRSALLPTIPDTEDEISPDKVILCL
Assay: log2 fold change of degron read counts, EGFP-low vs EGFP+ sorted cells (limma voom), compound-induced degradation; higher = more compound-induced degradation of the degron-EGFP fusion; degrons are variants of IKZF1/3 zinc finger 2; compound dose not given here
Details: Jurkat, 18 h
Description: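 Pooled library of 8380 IKZF3 ZF2 degron mutants (positions 146-167 varied within the IKZF3 130-189 degron; only the varied core is printed, flanks not printed) fused to EGFP with IRES-mCherry, lentivirally expressed in Jurkat cells. mCherry+ cells were treated with one IMiD compound for 18 h (dose not stated) and FACS-sorted into EGFP-low and EGFP+ populations. Degron sequences were counted by NGS, and log2FC (EGFP-low vs EGFP+) was estimated by limma voom over 3 biological replicates.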

[1] = compound: compound 19 (5-tert-butyl-thalidomide)
[2] = compound: compound 22 (5-morpholino-thalidomide)
[3] = compound: compound 33 (diphenyl IMiD analogue)
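Further: pooled lentiviral library of zinc finger degron-EGFP fusions in mCherry-positive Jurkat cells, FACS-sorted after compound exposure, with degron abundance counted by next-generation sequencing.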

Row | Sequence | log2 fold change of degron read counts [1] | log2 fold change of degron read counts [2] | log2 fold change of degron read counts [3] | log2 fold change of degron read counts (compound: thalidomide)
1 | FNCPICGAEFTQKGNLLRHIKL [46F_47N_49P_50I_52G_53A_54E_55F_67L_, Q9UKT9] | 1.92 | 0.348 | 0.475 | 0.897
2 | FECDICGARFTQKGNLLRHIKL [46F_47E_49D_50I_52G_53A_54R_55F_67L_, Q9UKT9] | -0.106 | -1.6 | -0.318 | 1.69
3 | FRCPICGHKFTQKGNLLRHIKL [46F_47R_49P_50I_52G_53H_54K_55F_67L_, Q9UKT9] | -2.46 | -2.78 | -1.61 | -1.55
4 | FSCNQCGRMFTQKGNLLRHIKL [46F_47S_49N_50Q_52G_53R_54M_55F_67L_, Q9UKT9] | -2.45 | -3.15 | -2.32 | -2.79
5 | FHCNQCGHKFTQKGNLLRHIKL [46F_47H_49N_50Q_52G_53H_54K_55F_67L_, Q9UKT9] | -2.56 | -3.05 | -2.84 | -2.45
6 | FDCPICGRRFTQKGNLLRHIKL [46F_47D_49P_50I_52G_53R_54R_55F_67L_, Q9UKT9] | 2.15 | 0.908 | 1.08 | 2.66
7 | LCCNQCGFHCTQKGNLLRHIKL [46L_47C_49N_50Q_52G_53F_54H_55C_67L_, Q9UKT9] | -2.15 | -2.61 | -1.7 | -1.96
8 | FDCSVCGHPFTQKGNLLRHIKL [46F_47D_49S_50V_52G_53H_54P_55F_67L_, Q9UKT9] | -1.84 | -2.36 | -2.33 | -1.9
9 | FKCDVCGAYFTQKGNLLRHIKL [46F_47K_49D_50V_52G_53A_54Y_55F_67L_, Q9UKT9] | -2.99 | -3.36 | -3.07 | -2.83
10 | FECDVCGADFTQKGNLLRHIKL [46F_47E_49D_50V_52G_53A_54D_55F_67L_, Q9UKT9] | -3.21 | -3.19 | -1.99 | -2.31
11 | FWCPICGRPFTQKGNLLRHIKL [46F_47W_49P_50I_52G_53R_54P_55F_67L_, Q9UKT9] | 2.01 | 0.778 | 1.24 | -0.187
12 | FWCPQCGAKFTQKGNLLRHIKL [46F_47W_49P_50Q_52G_53A_54K_55F_67L_, Q9UKT9] | 1.29 | 2.33 | -0.101 | -0.258
13 | FKCEICGAQFTQKGNLLRHIKL [46F_47K_49E_50I_52G_53A_54Q_55F_67L_, Q9UKT9] | 0.105 | -2.17 | -1.89 | -0.0845
14 | FCCEICGAQFTQKGNLLRHIKL [46F_47C_49E_50I_52G_53A_54Q_55F_67L_, Q9UKT9] | 3.18 | 2.58 | 2.74 | 2.27
15 | FVCEICGAQFTQKGNLLRHIKL [46F_47V_49E_50I_52G_53A_54Q_55F_67L_, Q9UKT9] | 0.913 | 2.56 | 2.86 | 3.22
16 | FACEICGAQFTQKGNLLRHIKL [46F_47A_49E_50I_52G_53A_54Q_55F_67L_, Q9UKT9] | 3.66 | 2.38 | 1.15 | 1.07
17 | FGCEICGAQFTQKGNLLRHIKL [46F_47G_49E_50I_52G_53A_54Q_55F_67L_, Q9UKT9] | 3.48 | 2.64 | 1.18 | 1.14
18 | FNCEICGAQFTQKGNLLRHIKL [46F_47N_49E_50I_52G_53A_54Q_55F_67L_, Q9UKT9] | 2.88 | 1.44 | 0.527 | 0.564
19 | FTCDQCGASFTQKGNLLRHIKL [46F_47T_49D_50Q_52G_53A_54S_55F_67L_, Q9UKT9] | -1.41 | -1.1 | -0.521 | -1.39
20 | FRCEICGRAFTQKGNLLRHIKL [46F_47R_49E_50I_52G_53R_54A_55F_67L_, Q9UKT9] | -1.67 | -1.99 | 0.837 | 0.0765
21 | LWCNQCGFLCTQKGNLLRHIKL [46L_47W_49N_50Q_52G_53F_54L_55C_67L_, Q9UKT9] | -0.0173 | -0.578 | -0.261 | -0.106
22 | LACEICGFACTQKGNLLRHIKL [46L_47A_49E_50I_52G_53F_54A_55C_67L_, Q9UKT9] | 3.1 | 2.3 | 0.347 | 0.922
23 | LCCEICGFACTQKGNLLRHIKL [46L_47C_49E_50I_52G_53F_54A_55C_67L_, Q9UKT9] | 1.77 | 1.67 | 1 | 1.51
24 | LSCEICGFACTQKGNLLRHIKL [46L_47S_49E_50I_52G_53F_54A_55C_67L_, Q9UKT9] | 2.2 | 2.05 | 0.991 | 1.15
25 | LWCEICGFACTQKGNLLRHIKL [46L_47W_49E_50I_52G_53F_54A_55C_67L_, Q9UKT9] | 2.64 | 3.24 | 2.31 | 1.06
26 | LICEICGFACTQKGNLLRHIKL [46L_47I_49E_50I_52G_53F_54A_55C_67L_, Q9UKT9] | 0.692 | 2.24 | 1.68 | 2.74
27 | LYCEICGFACTQKGNLLRHIKL [46L_47Y_49E_50I_52G_53F_54A_55C_67L_, Q9UKT9] | 3.17 | 3.5 | 2.65 | 1.71
28 | LECEICGFACTQKGNLLRHIKL [46L_47E_49E_50I_52G_53F_54A_55C_67L_, Q9UKT9] | 0.666 | -1.22 | 0.464 | 1.55
29 | LGCEICGFACTQKGNLLRHIKL [46L_47G_49E_50I_52G_53F_54A_55C_67L_, Q9UKT9] | 0.464 | -0.188 | -0.784 | -0.556
30 | LQCEICGFACTQKGNLLRHIKL [46L_47Q_49E_50I_52G_53F_54A_55C_67L_, Q9UKT9] | 2.27 | 1.95 | 1.57 | 3.4

Reference: the supplement of paper PMC12645437, “Orthogonal IMiD-Degron Pairs Induce Selective Protein Degradation in Cells” (ACS Chemical Biology, 2025)
